Screens: PubChem BioAssay, National Center for Advancing Translational Sciences (NCATS)
The list is not random: actives were taken first. Their share in the collection is about 7.3%.
HCMV antiviral – inhibitors of human cytomegalovirus. HFF cells, HCMV-luciferase reporter, 72 h; hits give low values. activity change, negative = inhibition, % at 57.5 µM. actives 4.5% (n = 410,000). AID 1259415; in the data active means activity change below about -60%; inconclusive means no clear call, values can overlap the other calls; inactive means above about -39%
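HFF cells seeded 16 h at 37C, treated with compounds, infected with luciferase-reporter HCMV at MOI 1 PFU/cell; luciferase read at 72 h post infection, normalized to buffer-only and Salinomycin controls.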
FMDV inh – blocks foot and mouth disease virus | actives 1.2% (n = 410,000) | FMDV antiviral cell-based qHTS | Potency, µM (highest dose often 57.9 µM), for the others: at the top dose activity change, negative = inhibition, most hits filed as inhibitors; calls by dose curve; tested in HEK293T cells; further: read-out not given here; potency means the concentration at half of the fitted maximal effect; nearly all actives have a fitted effect of over 45% in size
AmpC inh no detg – blocks E. coli AmpC beta-lactamase in detergent-free assay. AmpC nitrocefin hydrolysis, absorbance 480 nm, 0.0001% Triton. actives 0.52% (n = 330,000). Potency, µM (highest dose often 57.1 µM), inactives show at the top dose activity change, negative = inhibition, most hits filed as inhibitors. P00811;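 further: potency means the concentration at half of the fitted maximal effect; plate controls were no compound for no effect and no enzyme for full effect; nearly all actives have a fitted effect of over 20% in size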
Target sequence (P00811 whole entry, looked up): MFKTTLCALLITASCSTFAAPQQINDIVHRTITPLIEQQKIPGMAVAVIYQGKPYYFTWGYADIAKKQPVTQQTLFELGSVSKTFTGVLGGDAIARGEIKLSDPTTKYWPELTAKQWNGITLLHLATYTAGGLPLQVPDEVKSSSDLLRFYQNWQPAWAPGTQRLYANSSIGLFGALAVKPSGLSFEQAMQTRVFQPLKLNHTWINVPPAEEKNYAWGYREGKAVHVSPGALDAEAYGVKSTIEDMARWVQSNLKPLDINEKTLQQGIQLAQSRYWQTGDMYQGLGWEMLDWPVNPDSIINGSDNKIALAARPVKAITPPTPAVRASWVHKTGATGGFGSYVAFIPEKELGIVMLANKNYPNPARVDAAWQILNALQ
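AmpC (5.3 nM in the dispensed reagent) in 20 mM phosphate pH 7.0 with 0.01% (detergent screen) or 0.0001% Triton X-100 was preincubated with compounds for 15 min at room temperature. Nitrocefin was then added from an 800 uM solution, and hydrolysis was followed at 480 nm.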
AmpC detergent – AmpC beta-lactamase inhibition with detergent present | P00811 | AmpC hydrolysis of nitrocefin, absorbance 480 nm, 0.01% Triton | Potency, µM (top dose mostly 114 µM), without a hit: at the highest dose activity change, negative = inhibition, actives largely listed as inhibitors | actives 0.041% (n = 370,000);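 further: potency means the concentration at half of the fitted maximal effect; 0% = no-compound wells and -100% = no-enzyme wells; nearly all actives have a fitted effect of over 25% in size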
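20 mM phosphate pH 7.0 + 0.01% (detergent screen) or 0.0001% Triton X-100; 5.3 nM AmpC reagent; cpd preinc 15 min RT; nitrocefin (800 uM stock) to start; A480 q20 s × 4 min; Activity was normalised to no-enzyme and no-compound control wells.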
HCV inhibitor – HCV inhibition; Huh7.5.1 HCVcc-Cre infection, luciferase reporter, 44 h; Potency, µM (highest dose often 41.8 µM), without a hit: top-dose activity change, negative = inhibition, usual class: inhibitors; actives 3.4% (n = 340,000); AID 651820; further: potency means the concentration at half of the fitted maximal effect
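Luciferase read-out (15 sec integration) after a 15 min room-temperature substrate step quantifies HCVcc-Cre infection. Cells, 1,000 per well, had compound added 4 h post-plating, then virus at ~0.5 moi, and were cultured 44 h.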
* = called active by the depositor; ? = inconclusive; · = no result shown. Unless noted, the call rests on the fitted dose curve; in most records, active means well fitted curve in the direction sought with a large enough effect; inconclusive means small, poorly fitted or top-dose-only effect, or another doubt; inactive means no such curve, though single readings can be large; an effect the other way counts as inactive or inconclusive. Unless noted, on the % scale 0 is the no-effect control and ±100 the full control effect.

SMILES	HCMV antiviral	FMDV inh	AmpC inh no detg	AmpC detergent	HCV inhibitor
CCN1C[C@@H]2[C@@H]3C(=O)N(Cc4ccccc4)C(=O)[C@@H]3[C@](CC)(C1=O)N2C(=O)c1ccc(Cl)c(Cl)c1	·	-2%	·	·	25%
CC1CCC2(CC1)NC(=O)N(NC(=O)CCl)C2=O (centres undefined)	-63*	-3%	-7%	5%	-7%
COc1ccc(NC(=O)c2ccc(COCC(F)(F)F)cc2)cc1OC	-24	-19%	-3%	?	-28%
Cc1nn2c(NCc3ccccn3)cc(C(C)C)nc2c1-c1ccccc1	-98*	-27%	-2%	-1%	4µM*
COc1cccc(N/C(SCc2ccccc2C)=C(/C#N)C(=O)NCc2cccs2)c1	-80*	-5%	-32%	-5%	-24%
COc1cc(F)ccc1-c1cc(C(=O)Nc2ccc(C)c(NS(C)(=O)=O)c2)[nH]n1	-38	25µM*	·	·	·
COc1ccc([N+](=O)[O-])cc1NCC(=O)Nc1cc(S(=O)(=O)N2CCCCC2)ccc1C	-99*	-18%	-8%	2%	11µM*
Cc1[nH]c2ccccc2c1CC(=O)Nc1ccc(N(C)c2cccnc2)c(-c2cccc(Cl)c2)c1	0	·	·	·	·
COc1cc(C(=O)NCC(c2ccc(F)cc2)N2CCOCC2)ccc1OCc1ccccc1Cl (centres undefined)	-21	-28%	256%	-20%	?
COc1ccc(C2SCC(=O)N2CCc2ccc(OC)c(OC)c2)cc1 (centres undefined)	-71*	?	-6%	-6%	11µM*
Cc1cc2nc(-c3cc4ccccc4[nH]3)c(=O)n(/C=C(/c3ccccc3)n3c(=O)[nH]c4ccccc43)c2cc1C	10	·	·	·	·
COc1ccc(N(C)C(=O)c2ccc3nc(-c4ccccc4)c(-c4ccccc4)nc3c2)cc1	8	?	85%	1%	11µM*
O=C(Nc1cccc(C(F)(F)F)c1)Nc1ccc2[nH]c(=O)[nH]c2c1	2	-9%	-13%	-1%	1%
Cc1nc(C(=O)NNC(=O)c2ccc(Cl)cc2)cs1	-101*	29%	-11%	2%	?
COc1ccc(/C=C/C=C2C(=O)NC(=S)NC2=O)cc1	7	40µM*	·	·	?
COc1ccc(-n2c(CC3C(=O)N(C)c4ccc(C)cc43)nc3ccccc3c2=O)cc1 (centres undefined)	15	?	·	19%	·
COc1ccc(-n2ccc(-c3sc(NCc4cc(OC)c5c(c4)OCO5)nc3C)n2)cc1	·	-24%	·	·	·
COc1ccc(NC(=O)c2oc3ccc(S(=O)(=O)N(C)C4CCCCC4)cc3c2C)cc1	-72*	?	·	2%	·
CCOc1ccc(OCC)c(-n2cnnn2)c1	-10	1%	·	2%	·
COc1cccc(C(C(=O)NC2CCCCC2)N(C(=O)c2cccs2)c2ccc3c(c2)OCO3)c1 (centres undefined)	-83*	-13%	-12%	1%	?
CCc1c(C)nc2ncnn2c1N1CCCC(C(=O)NCCc2ccccc2)C1 (centres undefined)	-23	-6%	4%	?	-26%
COc1ccccc1-c1nnc(SCC(=O)Nc2nc(-c3ccccc3)cs2)n1C	-25	32µM*	-2%	-2%	?
CC(C)c1ccc2occ(CC(=O)N(Cc3ccc(F)cc3)C3CCS(=O)(=O)C3)c2c1 (centres undefined)	-64*	-24%	·	-2%	·
COc1ccccc1-n1cc([C@@H]2C[C@H]3CN(c4ccccc4)C(=O)[C@]34CCCN24)cn1	-97*	-7%	-16%	1%	5.6µM*
CN(C)Cc1c(C(C)(C)O)[nH]c2cc(C(F)(F)F)ccc12	24	·	·	·	·
CCCN(CCC)C(=O)CC(c1ccccc1)c1ccc(C)cc1O (centres undefined)	-70*	-20%	-12%	-12%	·
